# Laboratory results published in PubChem BioAssay AID2244 (Southern Research Specialized Biocontainment Screening …, 2010).
# Measured potencies and affinities stand elsewhere. A number with no mark means an inactive call.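 How the source made its calls: active means viability below 70% at one or more tested concentrations; inactive means viability above 70% at every concentration.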
# Test: host cell viability loss, Vero E6 – synthesized analogs, cytotoxicity control for West Nile virus antiviral project, SAR follow-up (AID 2244)
# Conditions: CellTiter-Glo luminescence, 72 h, hits give low values; at 40 µM unless noted
row,SMILES,minimum viability
1,Nc1ccc2nc3n(c(=O)c2c1)CCC3,76.6%
2,Cc1cccc2nc3n(c(=O)c12)CCC3,78.3% [at 0.625 µM]
3,CC1CC(C)CN(C(=O)CSc2nc3ccccc3c(=O)n2-c2ccc(F)cc2)C1 (stereo not given),74.6%
4,Cc1ccc2nc3n(c(=O)c2c1)CCC3,76.4% [at 0.078 µM]
5,Cc1cccc2c(=O)n3c(nc12)CCC3,75.1% [at 0.078 µM]
6,O=C(CSc1nc2ccccc2c(=O)n1-c1ccc(F)cc1F)Nc1ccc(N2CCOCC2)cc1,70.7%
7,CCOC(=O)C1(Cc2ccccc2C(F)(F)F)CCN(C2CCN(C(C)=O)CC2)CC1,87% [at 80 µM]
8,O=c1c2cc(I)ccc2nc2n1CCC2,72.6%
9,c1ccc2c(c1)CN1CCCC1=N2,89.1% [at 20 µM]
10,O=[N+]([O-])c1ccc2c(c1)C(O)N1CCCC1=N2 (stereo not given),76.7% [at 0.078 µM]
11,O=c1c2c(F)cccc2nc2n1CCC2,80.3% [at 2.5 µM]
12,CC1(O)c2cc(Br)ccc2N=C2CCCN21 (stereo not given),74.6% [at 0.156 µM]
13,CC(=O)Nc1ccc2nc3n(c(=O)c2c1)CCC3,79.7% [at 0.625 µM]
14,COc1ccc(-c2csc(N(CCCBr)C(=O)c3ccccc3Cl)n2)cc1,70.2%
15,O=c1c2cccc(Cl)c2nc2n1CCC2,79.7% [at 5 µM]
16,COc1ccc(-c2csc(N(C)C(=O)c3ccccc3Cl)n2)cc1,78.5%
17,COc1ccc(NC(=O)CSc2nc3ccccc3c(=O)n2-c2ccc(F)cc2)cc1,70.1%
18,COc1cccc(-n2c(SCC(=O)Nc3ccc4c(c3)CCC4)nc3ccccc3c2=O)c1,74.6%
19,COc1ccccc1NC(=O)CSc1nc2ccccc2c(=O)n1-c1ccc(F)cc1,78.4%
20,O=c1c2cc([N+](=O)[O-])ccc2nc2n1CCC2,78.7%
